Screens from PubChem BioAssay.
The list is not random: actives were taken first. Their share in the collection is about 11%.
NIH3T3 tox = cytotoxic compounds in NIH 3T3 cells; NIH 3T3 viability, CellTiter-Glo ATP luminescence, 48-72 h; Potency, µM (titrated, usually from 96.7 µM), most hits filed as inhibitors; actives 4.3% (n = 94,000); note: nearly all actives have a fitted effect of over 55% in size
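Cells were seeded at 400 per well, treated with pin-transferred compound, and kept 48 or 72 hr at 37 °C before CellTiter-Glo addition and luminescence imaging of cellular ATP.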
hNpr1 antagonist = antagonists of human natriuretic peptide receptor Npr1; P16066; HEK293 hNpr1 GloSensor cGMP, ANP-stimulated luminescence; Potency, µM (titrated, usually from 46.3 µM), hits mostly inhibitors; actives 1.6% (n = 76,000); AID 1347048; calls by dose curve; note: nearly all actives have a fitted effect of over 60% in size
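Compound pre-incubated 30 min at room temperature on GloSensor-loaded HEK293 cells stably carrying hNpr1 and the pGS-40F cGMP biosensor. Stimulation uses hNppA at 0.1 nM final; luminescence is taken at baseline and 20 min post-agonist.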
FLuc inh = inhibitors of firefly (Photinus pyralis) luciferase | P08659 | purified P. pyralis luciferase, luminescence, biochemical | Potency, µM (series often up to 115 µM), most hits filed as inhibitors | AID 1347043 | actives 2.5% (n = 76,000); note: nearly all actives have a fitted effect of over 65% in size
Target sequence (P08659 whole entry, looked up): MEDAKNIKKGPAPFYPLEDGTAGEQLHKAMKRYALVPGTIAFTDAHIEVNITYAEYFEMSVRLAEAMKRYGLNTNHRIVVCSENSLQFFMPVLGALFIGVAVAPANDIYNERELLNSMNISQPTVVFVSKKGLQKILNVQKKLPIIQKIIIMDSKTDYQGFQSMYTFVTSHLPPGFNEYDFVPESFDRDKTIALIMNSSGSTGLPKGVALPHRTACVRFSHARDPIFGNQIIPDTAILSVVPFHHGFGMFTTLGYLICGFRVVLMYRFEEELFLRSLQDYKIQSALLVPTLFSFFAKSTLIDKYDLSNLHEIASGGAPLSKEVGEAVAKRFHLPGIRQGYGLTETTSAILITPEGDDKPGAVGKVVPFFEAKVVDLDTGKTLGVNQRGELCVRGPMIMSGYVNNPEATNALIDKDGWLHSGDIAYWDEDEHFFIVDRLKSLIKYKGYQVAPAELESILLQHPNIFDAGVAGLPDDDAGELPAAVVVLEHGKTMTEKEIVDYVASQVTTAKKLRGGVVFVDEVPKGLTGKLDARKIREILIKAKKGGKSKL
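Purified P. pyralis luciferase (10nM final) in 50mM Tris acetate pH 7.5, 10mM Mg acetate, 0.01% Tween-20, 0.05% BSA with 10uM D-luciferin and 10uM ATP. Compounds titrated qHTS. Luminescence imaged on CCD.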
HEK cytotox = cytotoxic compounds in HEK 293 cells; AID 1345083; Potency, µM (titrated, usually from 115 µM), actives largely listed as inhibitors; actives 6.6% (n = 94,000); HEK 293 viability, ATP luminescence (CellTiter-Glo), 48-72 h; note: nearly all actives have a fitted effect of over 60% in size
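ATP-coupled CellTiter-Glo luminescence served as viability read-out, recorded 10 min after reagent addition at room temperature. HEK 293 cells, 250 cells/well, had been incubated with pintool-transferred compound for 48 or 72 hr at 37 degree Celsius.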
Hits are given with their value; . = inactive; ? = inconclusive; / = no result given. Unless noted, calls come from the whole dose curve; as a rule, active = well fitted curve in the direction sought with a large enough effect; inconclusive = small, poorly fitted or top-dose-only effect, or another doubt; inactive = no such curve, though single readings can be large; an effect the other way counts as inactive or inconclusive.

SMILES | NIH3T3 tox | hNpr1 antagonist | FLuc inh | HEK cytotox
Cc1cc(C)n(Cc2cccc(C(=O)N[C@@H]3CCNC[C@H]3O)c2)n1 | . | . | . | .
COc1ccc(CNC(=O)C[C@@H]2C[C@@H](C(C)C)[C@H](CNC(C)=O)C=C2C)cc1 | 100µM | . | . | ?
O=C1COCC2(CN1Cc1ccccc1)CN(C(=O)c1ccc(F)c(Cl)c1)C2 | 89µM | . | . | .
Cn1cccc1CN1CCC(Oc2ccccc2-c2nc(-c3ccncc3)no2)C1 (centres undefined) | 40µM | / | / | ?
CNC(=O)[C@@H]1C[C@H](Oc2ccccc2)CN1C(=O)Cn1nc(C)cc1C | . | . | . | .
Cc1nc(-c2ccccc2)n(Cc2ccc(F)cc2Cl)c(=O)c1CCO | 45µM | . | . | 28µM
CN(Cc1ccon1)C(=O)C1CCN(C(=O)C2CCC2)CC1 | . | . | . | .
O=C(c1cccs1)N1CCOc2ccc(N3CCCC3)cc2C1 | ? | / | / | 18µM
CN1[C@@H](CCC(=O)NCc2cccs2)CNC(=O)[C@@H]2[C@H]1CCN2Cc1cccc(Cl)c1 | . | . | . | .
CC1(C)[C@H](Cc2cc(-c3ccc(F)cc3)on2)C[C@@H]1NCc1cccnc1 | ? | 11µM | ? | ?
CC1(C(=O)NCCOc2ccccc2)CCCc2cnc(Nc3cccnc3)nc21 (centres undefined) | ? | . | . | 100µM
Cc1ccc(CNC(=O)CCC2CCCN(S(=O)(=O)c3ccc(F)cc3)C2)cc1 (centres undefined) | . | . | ? | ?
Cn1cncc1CNC(=O)c1nc(-c2cccc(N3CCOCC3)c2)cc2c1ccn2C | 50.1µM | . | . | ?
O=C(CN1C(=O)C(c2ccccc2)=NC12CCCCC2)NC1CCCC1 | ? | . | . | 28µM
COc1ccc(-c2cc(N3CCCC(NC(=O)c4ccc(C(F)(F)F)cc4)C3)n[nH]2)cc1 (centres undefined) | 45µM | . | . | ?
COc1ccc(CC(=O)N2CCCN(c3cc(-c4ccccc4)[nH]n3)CC2)cc1 | . | . | . | ?
Cc1cc(Cn2cc3c4c(cccc42)[C@H](CC(C)C)N[C@H](C(=O)O)C3)no1 | . | . | . | .
O=C(NC1CCCC1)C1c2ccccc2C(=O)N(C2CCCC2)C12CCCCC2 (centres undefined) | . | . | . | .
COc1ccccc1CN1Cc2cc(NC(=O)Cc3ccc(F)cc3)ccc2OC(C)C1=O (centres undefined) | ? | . | . | ?
Cc1ccc(C(=O)N2CCCC3(CCNCC3)CC2)cc1Cl | 79µM | . | . | ?
NC1(C(=O)NCc2nc(-c3cccc(F)c3)c(-c3ccccn3)[nH]2)CCC1 | . | . | . | .
Cc1noc(C)c1-c1cnc2[nH]cc(CC(=O)NCc3cccnc3)c2c1 | 31.6µM | . | . | ?
COCCC1(NS(C)(=O)=O)CCN(C(=O)C2(c3ccc(OC)cc3)CC2)CC1 | . | . | . | .
O=C(CCc1nc2ccccc2s1)NCCc1noc(-c2ccncc2)n1 | . | . | . | .
CCc1nc2c(c(-c3ccc(Cl)cc3)n1)CN(C(=O)CCl)CC2 | 22µM | . | . | ?
SMILES | NIH3T3 tox | hNpr1 antagonist | FLuc inh | HEK cytotox
COC1CCC12CCN(C(=O)CCc1c[nH]c3ccccc13)CC2 (centres undefined) | . | / | / | .
COc1ncccc1-c1nccn2c(C3CN(Cc4c[nH]c5ccccc45)C3)ncc12 | ? | . | . | ?
O=C(NC1CCN(c2nc3ncccc3o2)C1)c1ccccc1 (centres undefined) | . | / | / | .
Cn1ccc2c(C(=O)NCc3cnccn3)nc(-c3cccc(N4CCOCC4)c3)cc21 | ? | . | . | .
CC(C)Oc1cccc2c1c(NC(=O)c1cccnn1)nn2Cc1ccccc1 | ? | . | ? | 50µM
O=C(C1CCCN(C(=O)C2CC2)C1)N1CCC(N2CCOC2=O)CC1 (centres undefined) | . | / | / | .
CCCOc1cccc(-c2nc(C(=O)NCC)cs2)c1 | ? | . | . | 32µM
Cn1nc(-c2cccc(F)c2)c(N2CCCCC2)c1NC(=O)NCc1ccccc1 | 22µM | / | / | 28µM
COc1ccc(C(=O)NC2CCN(c3nccc(Nc4ccccc4F)n3)CC2)cc1 | . | / | / | ?
N#Cc1ccc(C(=O)N2CCCN(c3cc(-c4ccc(Cl)cc4)[nH]n3)CC2)cc1 | ? | ? | . | 28µM
CCc1ccc(C(=O)N2CCC3(CC2)N=C(c2ccc(C)cc2)NO3)cc1 | . | ? | 40µM | ?
COc1ccc(C(=O)N2C[C@@H]3C[C@H](C2)c2c(NC(=O)Nc4ccccc4)ccc(=O)n2C3)cc1 | . | . | . | 10µM
CC(C)C(=O)N1CCC(COc2ccc3c(cnn3CC[S+](C)(=O)[O-])c2)CC1 | ? | . | ? | ?
Cc1ccc(C2NC(=O)N(CC(=O)NC(C)CCc3ccccc3)C3=C2C(=O)OC3)cc1 (centres undefined) | . | . | . | ?
CNC(=O)c1cc(C)nc2onc(C3CCCN(C(=O)NC(C)C)C3)c12 (centres undefined) | . | / | / | .
Cc1ccc(Nc2ccnc(N3CCC(NC(=O)c4cccc(Cl)c4)CC3)n2)cc1 | 40µM | / | / | ?
Cc1noc(-c2ccc3c(c2)OCO3)c1C(=O)NCc1cc(F)cc(F)c1 | ? | . | . | 32µM
CC1=C[C@@H](CO)[C@H](C(C)C)C[C@H]1CC(=O)NCc1ccc(C(F)(F)F)cc1 | ? | . | . | 39.8µM
Cc1ccccc1N1Cc2c(NCCCc3ccccc3)ncnc2N(C)CC1=O | 44.7µM | . | . | ?
O=C(Cc1ccccn1)NCCNC(=O)c1cccc(-c2ccsc2)c1 | . | / | / | .
Cc1nn(CCC#N)c(C)c1[C@@H]1C=C[C@@H](NS(=O)(=O)c2cccs2)C1 | 45µM | . | . | .
OCc1cccc(-c2ccc3ncc(Nc4cccnc4)n3n2)c1 | ? | . | . | .
COc1ccccc1-c1cccc(C(=O)N2CCC[C@H]2C(=O)NC2CCCC2)c1 | . | / | / | .
COCC(=O)NCc1cc2n(n1)CCCN(Cc1cc3ccccc3s1)C2 | ? | . | . | 20µM
O=C(C1CCCN([S+](=O)([O-])c2ccccc2)C1)N1CCC(N2Cc3ccccc3C2=O)CC1 (centres undefined) | . | / | / | .
SMILES | NIH3T3 tox | hNpr1 antagonist | FLuc inh | HEK cytotox
O=C(Cn1nc2n(c1=O)CCCC2)Nc1ccc2c(c1)OCCO2 | . | . | 20µM | .
O=C(NCc1cccnc1)c1ccc2oc(-c3ccc(C(F)(F)F)cc3)nc2c1 | ? | ? | . | 11µM
Cc1cnc(CCNS(=O)(=O)Cc2ccccc2F)n1C(C)C | . | . | . | .
Cc1ccc(-c2cc3c(=O)n(CCNC(=O)c4cc(C5CC5)[nH]n4)ccn3n2)c(C)c1 | . | ? | 1.26µM | ?
CC(=O)c1ccc(-c2nc(C3CCOC3)no2)s1 (centres undefined) | . | . | ? | .
O=C(NCc1cccc(F)c1)C1CCCN1Cc1ccc(-c2cncnc2)cc1 (centres undefined) | . | / | / | ?
Cn1nc(C2CC2)cc1NC(=O)c1ccccc1F | . | / | / | .
CCC(=O)N1CCC2(CC1)C(OC)C(=O)N2CC1CC1 (centres undefined) | . | . | . | .
